# From PubChem BioAssay (EPA / NIEHS)
# Inconclusive results are not listed. Active and inactive are the calls of the source. Rule for the calls: active = hit-call score of the fitted dose curve at least 0.9, where 1 is the maximum; inconclusive = response in the unintended direction; inactive = score below 0.9.
# Read-out: xenobiotic metabolism (CYP1A1), CYP1A1 (gene 1543)
# Test: CLD_CYP1A1_24hr: CellzDirect (CLD) Gene Expression Assay for xenobiotic metabolism (CYP1A1) at 24 hours (AID 2283673)
# Experimental: CLD_24hr is a cell-based, multiplexed-readout assay that uses hepatocyte, a human liver primary cell, with measurements taken at 24 hours after chemical dosing in a 96-well plate.CLD_CYP1A1_24hr is one of 16 assay component(s) measured or calculated from the CLD_24hr assay. It is designed to make measurements of mRNA induction, a form of inducible reporter, as detected with chemiluminescence signals by Quantitative Nuclease Protection Assay (qNPA) technology.Data from the assay component CLD_CYP1A1_24hr was analyzed at the endpoint, CLD_CYP1A1_24hr, in the positive analysis fitting direction relative to DMSO as the negative control and baseline of activity. Using a type of inducible reporter, gain-of-signal activity can be used to understand changes in the reporter gene as they relate to the gene CYP1A1. Furthermore, this assay endpoint can be referred to as a primary readout. To generalize the intended target to other relatable targets, this assay endpoint is annotated to the cyp intended target family, where subfamily is xenobiotic metabolism.
# Human hepatocyte cultures were treated daily for two consecutive days with fresh dosing solutions containing appropriate concentrations of the 320 ToxCast chemicals (chemical identities were blinded to CellzDirect and other ToxCast collaborators), vehicle control (0.2% DMSO), and positive control inducers as summarized in Table 1. Due to the large number of treatment groups and chemicals examined, the ToxCast chemicals were divided into two groups (spanning two independent cultures of hepatocytes from separate donor preparations (Hu778: ToxCast plates 1 and 2; Hu776: ToxCast plates 3 and 4). Each preparation of human hepatocyte cultures was treated with respective vehicle control, medium only control, set of six positive controls/reference chemicals for the five hepatic receptor pathways, and a subset of eight of the ToxCast chemicals (indoxacarb, pyrithiobac-sodium, norflurazon, cyhalofop-butyl, methomyl, thiram, acetochlor, and propiconazole). These replicate data, coupled with internal replicates designed within the blinded ToxCast chemical library, provided additional data to evaluate interindividual differences between hepatocyte preparations and their potential impact on chemical profiles.Cell morphology and integrity were evaluated using phase-contrast microscopy as an indicator of hepatocyte cell health (Tyson & Green, 1987). Cultures for each treatment group (i.e., media, vehicle [0.2% DMSO], positive control inducers [multiple concentrations], and the ToxCast chemicals [multiple concentrations]) were observed and cell morphology was assessed relative to vehicle control cultures at each harvest time point (0, 6, 24, or 48 h). […] Images were evaluated at the conclusion of the study to assess changes in cell integrity and account for the effects of chemical exposure on uncharacteristic changes in concentration-dependent gene expression profiles. The results from these determinations of apparent cytotoxicity were annotated (yes/no) alongside the corresponding qNPA data for reference.At the conclusion of each treatment period, hepatocyte cultures (96-well) were washed with 1 volume of HBSS, lysed by addition of 25 ul ArrayPlate lysis buffer (HTG, Tucson, AZ), and 70 ul/well of Denaturation Oil, denatured by incubation at 95C for 10 min, and frozen at approximately -70C until analysis by nuclease protection assay (qNPA) (Roberts et al., 2007). For qNPA analysis, cell lysates were thawed at 50C for approximately 30 min, qNPA probes were added, and samples were incubated at 95C for 10 min to begin the detection process by denaturing the target RNA, dissociating the duplexes and secondary structure hybridization. At the conclusion of the hybridization period, S1 nuclease reagent was added to each sample to digest all nonprotected nucleotides at 50C for 60-90 min. […]
Compound,outcome,AC50
O=S1OCC2C(CO1)C1(Cl)C(Cl)=C(Cl)C2(Cl)C1(Cl)Cl (stereo not given),inactive,–
COP(=S)(OC)Oc1ccc(SC)c(C)c1,–,20 µM (active)
CCCN(CCC)c1c([N+](=O)[O-])cc(C(F)(F)F)cc1[N+](=O)[O-],–,8.5 µM (active)
CNC(=O)/C=C(\C)OP(=O)(OC)OC,inactive,–
CC(C)(C)C(O)C(Oc1ccc(Cl)cc1)n1cncn1 (stereo not given),–,2.22 µM (active)
CCOCN(C(=O)CCl)c1c(C)cccc1CC,–,1.99 µM (active)
C[C@H]1[C@H](c2ccc(Cl)cc2)SC(=O)N1C(=O)NC1CCCCC1,–,3.97 µM (active)
CCC(C)(NC(=O)c1cc(Cl)c(C)c(Cl)c1)C(=O)CCl (stereo not given),inactive,–
CN1CSC(=S)N(C)C1,–,3.9 µM (active)
O=C1c2ccccc2C(=O)N1SC(Cl)(Cl)Cl,inactive,–
CC(C)N(C(=O)COc1nnc(C(F)(F)F)s1)c1ccc(F)cc1,inactive,–
COC(=O)c1ccccc1S(=O)(=O)NC(=O)Nc1nc(C)nc(OC)n1,inactive,–
CCN(CC)C(=O)SCc1ccc(Cl)cc1,inactive,–
CCOc1nc(NC)nc(NC(=O)NS(=O)(=O)c2ccccc2C(=O)OC)n1,–,7.53 µM (active)
COc1nn(CSP(=S)(OC)OC)c(=O)s1,–,4.39 µM (active)
Oc1cc(Cl)ccc1Oc1ccc(Cl)cc1Cl,inactive,–
CCCN(CCOc1c(Cl)cc(Cl)cc1Cl)C(=O)n1ccnc1,–,1.89 µM (active)
O=[N+]([O-])/N=C1\NCCN1Cc1ccc(Cl)nc1,inactive,–
COP(=O)(OC)OC=C(Cl)Cl,inactive,–
CCC(C)(C)C(=O)OC1=C(c2ccc(Cl)cc2Cl)C(=O)OC12CCCCC2,inactive,–

Compound,outcome,AC50
COC(=O)c1ccccc1CS(=O)(=O)NC(=O)Nc1nc(OC)cc(OC)n1,–,32.4 µM (active)
O=[N+]([O-])c1c(Cl)c(Cl)c(Cl)c(Cl)c1Cl,–,20 µM (active)
OCCOc1ccccc1,inactive,–
CCOC1Oc2ccc(OS(C)(=O)=O)cc2C1(C)C (stereo not given),inactive,–
CNC(=O)CSP(=S)(OC)OC,inactive,–
Clc1ccccc1-c1nnc(-c2ccccc2Cl)nn1,–,5.94 µM (active)
CC1(C)C(C=C(Cl)Cl)C1C(=O)OC(C#N)c1ccc(F)c(Oc2ccccc2)c1 (stereo not given),inactive,–
CC(C)(C)C(O)/C(=C\c1ccc(Cl)cc1Cl)n1cncn1 (stereo not given),–,6.46 µM (active)
O=C(O)C(F)(F)C(F)(F)C(F)(F)C(F)(F)C(F)(F)C(F)(F)C(F)(F)F,inactive,–
CCC(C)Nc1c([N+](=O)[O-])cc(C(C)(C)C)cc1[N+](=O)[O-] (stereo not given),inactive,–
CC1(c2ccc(Oc3ccccc3)cc2)OC(=O)N(Nc2ccccc2)C1=O (stereo not given),–,3.89 µM (active)
O=C(NC(=O)c1c(F)cccc1F)Nc1ccc(OC(F)(F)C(F)OC(F)(F)F)c(Cl)c1 (stereo not given),inactive,–
O=C(Nc1ccccc1)Nc1cnns1,–,2 µM (active)
Cc1[nH]c(=O)n(C(C)(C)C)c(=O)c1Cl,–,7.51 µM (active)
CCc1ccc(C(=O)NN(C(=O)c2cc(C)cc(C)c2)C(C)(C)C)cc1,–,9.97 µM (active)
COC(=O)c1ccccc1S(=O)(=O)NC(=O)N(C)c1nc(C)nc(OC)n1,inactive,–
CC[C@H](C)[C@H]1O[C@]2(C=C[C@@H]1C)C[C@@H]1C[C@@H](C/C=C(\C)[C@@H](O[C@H]3C[C@H](OC)[C@@H](O[C@H]4C[C@H](OC)[C@@H](O)[C@H](C)O4)[C@H](C)O3)[C@@H](C)/C=C/C=C3\CO[C@@H]4[C@H](O)C(C)=C[C@@H](C(=O)O1)[C@]34O)O2 (tested in a mixture with another compound),–,35.2 µM (active)
COP(=S)(OC)Oc1ccc([N+](=O)[O-])cc1,–,4.2 µM (active)
Cc1cc(C)nc(NC(=O)NS(=O)(=O)c2ccccc2C(=O)OC2COC2)n1,–,5.65 µM (active)
CC(C)OC(=O)Nc1cccc(Cl)c1,–,5.63 µM (active)
